TGFb inhibitor: blocks TGF-b signaling | Potency, µM (series often up to 46.1 µM), without a hit: at the highest dose activity, negative = inhibition, actives largely listed as inhibitors | AID 588855 | 410,000 compounds, 1.2% hits | HepG2 CAGA-GFP TGF-b/SMAD3 reporter, GFP fluorescence, 18 h; TGF-beta stimulated, 500 pg/mL final; note: potency is the fitted concentration of half-maximal effect; % is set by controls: 0 for no effect and ±100 for the full control effect; nearly all actives have a fitted effect of over 65% in size
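Smad-responsive CAGA-GFP expression was quantified in HEPG2 cells exposed to compounds and 500 pg/mL final TGF-beta for 18 h at 37 degrees C; unstimulated wells defined full inhibition.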
Giardia kill: Giardia lamblia killing | Giardia lamblia trophozoite viability | activity change, % at 7.66 µM, hits read low | 340,000 compounds, 0.15% hits; in the data active = activity change below about -80%; inconclusive = between about -30% and that limit;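 note: parasites exposed to compound for two days anaerobically before the ATP read; % is set by controls: 0 for no effect and ±100 for the full control effect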
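Giardia trophozoites, 100 cells per well, were exposed to compounds for 48 hrs at 37 deg C under anaerobic conditions; viability was then read as ATP content by bioluminescence after 15-30 min at room temperature.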
HepG2 viability: HepG2 cytotoxicity, counter-screen for TGF-b inhibitors; HepG2 CAGA-GFP viability, ATP luminescence, 18 h; 410,000 compounds, 0.76% hits; Potency, µM (doses to about 46.1 µM), for inactives: at the highest dose activity change, negative = cytotoxicity, usual class: cytotoxic; note: potency is the fitted concentration of half-maximal effect
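HepG2 CAGA-GFP cells (1000/well, DMEM with 1% FBS) received compound, then TGF-beta at 500 pg/mL final, and were incubated 18 hours at 37 degrees C. Viability was read by CellTiter-Glo luminescence. Media-only wells were set as complete cell-killing and DMSO as no toxicity.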
HT1080NT lethal: kills 2HG-producing HT-1080-NT fibrosarcoma cells; Potency, µM (highest dose often 46.1 µM), inactives show at the highest dose activity, negative = less viability, most hits filed as cytotoxic; AID 686970; 360,000 compounds, 1.6% hits; HT-1080-NT fibrosarcoma viability, CellTiter-Glo ATP luminescence, 48 h;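 note: NT is the 2HG producing partner of a matched IDH1 knockdown line; potency is the fitted concentration of half-maximal effect; 0% = DMSO-treated cells and -100% = media-only wells without cells; nearly all actives have a fitted effect of over 55% in size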
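Compounds were tested in concentration-response format on HT-1080-NT cells for 48 hours at 37 degrees C. Cell viability came from CellTiter-Glo luminescence; curves were classified by r2, response magnitude and activity.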
IL-1B inflam inh: inflammasome signaling inhibition, IL-1 beta readout; THP-1 LPS/ATP IL-1B secretion, AlphaLISA, 16 h; hits give low values; activity change, % at 57.5 µM; 360,000 compounds, 4.7% hits; AID 743279; in the data active = activity change below about -50%; inconclusive = mostly about -30% to -49%; note: % is set by controls: 0 for no effect and ±100 for the full control effect
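Secreted IL-1B measured by AlphaLISA bead assay after 16 h compound exposure of THP-1 cells; compounds (final up to 57.5 uM) added 1 h before LPS (250 ng/mL) and ATP (1.25 mM) stimulation; lower signal means less secretion.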
HT1080 IDH1KD tx: HT-1080 IDH1 knockdown cell toxicity (counter line). HT-1080 IDH1 knockdown viability, ATP luminescence, 48 h. 360,000 compounds, 2% hits. AID 686971. Potency, µM (highest dose often 46.1 µM), inactives show at the highest dose activity, negative = toxicity, actives largely listed as cytotoxic;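 note: potency is the fitted concentration of half-maximal effect; 0% = DMSO wells and -100% = cell-free medium wells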
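HT-1080-IDH1KD cells (IDH1 knocked down), 750/well in RPMI with 5% FBS, treated with compound 48 h at 37 degrees C. Viability by CellTiter-Glo luminescence, normalised to DMSO and no-cell wells; concentration-response curves classed.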
Numbers without * were called inactive; ? = inconclusive; nt = not tested or not shown; ! = not confirmed by another sample; [ ] = remark or other dose. Most compounds without a hit are left out; they make up all but 6.5% or so of the library. Unless noted, calls come from the whole dose curve; as a rule, active = well fitted curve in the direction sought with a large enough effect; inconclusive = small, poorly fitted or top-dose-only effect, or another doubt; inactive = no such curve, though single readings can be large; an effect the other way counts as inactive or inconclusive.

SMILES | TGFb inhibitor | Giardia kill | HepG2 viability | HT1080NT lethal | IL-1B inflam inh | HT1080 IDH1KD tx
Oc1c(Cl)cccc1Cc1cc(Cl)cc(Cl)c1O | 11µM* | 0 | -29% | ? | ? | ?
Cc1ccc2nc3c(cc2c1)CC1(C(=O)N(C)C(=O)N(C)C1=O)C1CCCCN31 (centres undefined) | -6% | -14 | -3% | -1% | -18 | 0%
O=C1NCN(c2ccccc2)C12CCN(C(c1nnnn1Cc1ccccc1)C1CC1)CC2 (centres undefined) | ? | nt | 12% | -2% | -12 | -23%
C=CC[N+]1(C)C2CCC1CC(O)C2 (centres undefined) | 27% | 13 | -5% | -1% | 0 | 16%
Cn1cc(C(=O)OCC(=O)N2CCCCC2)c2ccccc21 | 15% | 22 | -2% | 8%[9.24 µM] | 0 | 11%
COC(=O)C1=C(c2cc3ccccc3o2)C[C@@H]2CC[C@H]1N2C(=O)N1CCOCC1 | ? | -1 | 0% | 23µM* | 45 | ?
Cc1cc([N+](=O)[O-])c2ccccc2[n+]1[O-] | 0.5µM* | -88* | -126% | 6.5µM* | -99* | 8.2µM*
CC1=C(C(=O)O)N2C(=O)[C@@H](NC(=O)CCCC(=O)O)[C@H]2SC1 | 8% | 1 | 2% | -2% | 4 | 0%
NC(=Nc1ccccc1)NN=Cc1c[nH]c2ccccc12 | ? | 14 | -45% | ? | -109* | ?
C[C@H]1[C@@H](OS(=O)(=O)O)C[C@@H]2C[C@H]([C@@H](O)c3cc(=O)[nH]c(=O)[nH]3)NC3=NC[C@H]1N32 | 2.5µM* | 8 | -8% | 2.1µM* | -23 | nt
CNP(=O)(Oc1ccccc1)OC12CC3CC(CC(C3)C1)C2 (centres undefined) | -8% | 10 | 0% | -3% | 0 | -3%
CNCC[C@H](Oc1cccc2ccccc12)c1cccs1 | ? | -4 | 13µM*! | ? | ? | ?
Cc1ccccc1OCC(=O)N1CCN(CCc2ccccn2)CC1 | -12% | nt | 0% | nt | nt | nt
c1ccc(C(c2ccccc2)c2ccncc2)cc1 | -8% | 3 | -6% | -9% | -27 | 0%
COC(=O)c1cn(C(=O)c2cccc3ccccc23)c2ccccc12 | 8% | 20 | 14% | 12µM* | 71 | 13µM*
CCOC(=O)[C@]12Cc3cc(C)ccc3[C@H]1N(C1CCCCC1)C(=O)c1ccccc12 | nt | nt | nt | 3.7µM* | -111* | 3.7µM*
Cc1ccccc1-[n+]1c(-c2ccccc2)cc(-c2ccccc2)cc1-c1ccccc1 | ? | 6 | -32% | 7.3µM* | -90* | 7.3µM*
OCC1OC(n2cnc3cc(Cl)c(Cl)cc32)C(O)C1O (centres undefined) | ? | nt | -45% | ? | ? | ?
CCOC(=O)c1c(NS(=O)(=O)c2ccccc2)n(CCCOC)c2nc3ccccc3nc12 | ? | 10 | -1% | ? | -96* | ?
CCN(CC)S(=O)(=O)c1cc(NC(=O)C(C)N2CC=C(c3ccccc3)CC2)ccc1C (centres undefined) | -25% | 4 | 17% | -1% | -58* | -17%
Cc1ccc(-n2c(=S)[nH]c3ccc(C)cc3c2=O)cc1 | -21% | nt | -23% | -5% | 12 | 9%
COc1ccc2c(c1OC)CN1CCc3cc4c(cc3[C@H]1C2)OCO4 | ? | -19 | -29% | 0% | -4 | 0%
O=C1C=CC2C3C(=O)N(c4ccccc4)C(=O)C3C1N2Cc1ccccc1 (centres undefined) | 2.8µM* | 2 | 13µM* | ? | -97* | 10µM*
COC(=O)c1cn(Cc2ccc(F)cc2)c2ccccc12 | 8% | nt | 9% | -21% | 3 | ?
